MARV entry inh – Marburg virus entry inhibition | Marburg virus pseudotyped entry inhibition, cell reporter | Potency, µM (top dose mostly 37.8 µM), actives largely listed as inhibitors | hit rate 1.8% among 300,000 | AID 540276; calls by dose curve; tested in HEK293 cells
HCMV inh – inhibitors of human cytomegalovirus | HFF cells, HCMV-luciferase reporter, 72 h; active compounds read low | activity change, negative = inhibition, % at 57.5 µM | hit rate 4.5% among 410,000 | AID 1259415; in the data active means activity change below about -60%; inconclusive means no clear call, values can overlap the other calls; inactive means above about -39%
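HFF cells seeded 16 h at 37C, treated with compounds, infected with luciferase-reporter HCMV at MOI 1 PFU/cell; luciferase read at 72 h post infection, normalized to buffer-only and Salinomycin controls.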
Pf growth 48h – inhibits P. falciparum growth in the first generation, 48 h | P. falciparum luciferase growth in erythrocytes, 48 h | Potency, µM (series often up to 28.7 µM), hits mostly inhibitors | hit rate 5.9% among 310,000
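Parasite viability was followed by luminescence of a genomically integrated firefly luciferase. Cultures held 0.1% parasitemia at 2% hematocrit (final), incubated under 5% CO2 at 37 C.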
Pf growth 96h – inhibits malaria parasite growth, 96 h. P. falciparum luciferase reporter growth, 96 h. AID 504834. hit rate 6.9% among 320,000. Potency, µM (highest dose often 28.7 µM), most hits filed as inhibitors
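Infected RBCs, 2% Hct / 0.05% parasitemia final; luciferase-reporter P. falciparum; cpd 96 h, 37 C, 5% CO2; luciferase detection reagent; luminescence.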
HCV inh – blocks hepatitis C virus. Huh7.5.1 HCVcc-Cre infection, luciferase reporter, 44 h. Potency, µM (doses to about 41.8 µM), usual class: inhibitors. hit rate 3.4% among 340,000
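Cells seeded at 1,000/well and cultured 4 h, then compounds added followed by HCVcc-Cre virus (~0.5 moi). After 44 h further culture, luciferase substrate was added, plates held 15 min at room temperature, and luminescence read for 15 sec.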
Lassa entry inh – blocks Lassa virus binding to or entry into cells; Lassa virus pseudotype entry inhibition, cell reporter; Potency, µM (doses to about 37.9 µM), hits mostly inhibitors; hit rate 1.2% among 300,000; AID 540256; calls by dose curve; tested in HEK293 cells; further: nearly all actives have a fitted effect of over 50% in size
Numbers stand for hits; - = inactive; ? = inconclusive; . = no result shown. This is a sample that favours compounds with a hit; in the whole collection about 14% have one here. Unless noted, the call rests on the fitted dose curve; in most records, active means well fitted inhibition curve with a large enough effect; inconclusive means small, poorly fitted or top-dose-only effect, or another doubt; inactive means no such curve, though single readings can be large or run the other way.

SMILES	MARV entry inh	HCMV inh	Pf growth 48h	Pf growth 96h	HCV inh	Lassa entry inh
CN1CCN(c2ncnc3c2[nH]c2ccc(F)cc23)CC1	-	-	2.9µM	?	10µM	-
Cc1c(CC(=O)NCCCC(=O)O)c(=O)oc2cc3oc4c(c3cc12)CCCC4	-	-65.6	-	-	-	-
CC(C)CN(CC(C)C)S(=O)(=O)N1CCC(C(=O)NC2CCCCCCC2)CC1	-	-	?	11.7µM	-	-
CC1CCCN(S(=O)(=O)c2ccc3c(c2)n(C)c(=O)c(=O)n3C)C1 (stereo unspecified)	.	-	-	-	-	.
Cc1nn(-c2ccccc2)c(C)c1/C=N/n1c(-c2ccc(Cl)cc2)n[nH]c1=S	-	?	-	-	-	?
c1ccc(-c2nnsc2-c2ncc[nH]2)cc1	?	-	-	-	-	-
CNC(=O)C1CC(=O)N(CCc2ccc(C)cc2)C1 (stereo unspecified)	?	-69.5	-	-	-	-
Cc1ccc(S(=O)(=O)/N=C2\C(=O)c3ccccc3C([O-])=C2n2cc[n+](CCC(C)C)c2)cc1	?	.	13µM	3.3µM	18µM	-
O=C(Nc1ccccc1)C1=C[C@@H](C2CC2)C[C@@H](OCc2ccc(CO)cc2)O1	.	-	-	-	0.562µM	.
Cc1ccc(C)c(CN2C(=O)c3ccccc3S(=O)(=O)c3ccc(C(=O)N4CCN(C)CC4)cc32)c1	-	-	?	-	?	?
CCCCCC(=O)N[C@@H](c1ccccc1)[C@@H](O)C(=O)O[C@H]1C[C@@]2(O)[C@@H](OC(=O)c3ccccc3)C3[C@](C)(C(=O)[C@H](O)C(=C1C)C2(C)C)[C@@H](OC1OCC(O)C(O)C1O)C[C@H]1OC[C@@]31OC(C)=O (stereo partly specified)	.	-	?	0.165µM	-	.
O=C1CCCC2=C1C(c1ccncc1)Nc1ccccc1N2 (stereo unspecified)	-	-	.	10µM	-	-
COc1ccc(-c2noc(CCC(=O)NCCN3CCN(c4ccccc4F)CC3)n2)cc1	?	-	-	-	6.3µM	?
COc1ccccc1-n1c(SCC(=O)Nc2cccc(C)c2)nc2c(c1=O)SCC2	.	-	.	10.4µM	?	.
COc1ccc(N2CCN(CCCNC(=O)c3nnc(Cc4ccccc4Cl)o3)CC2)cc1	?	-	.	.	.	-
CCC1C(c2cc(OC)c(OC)c(OC)c2)c2cc3c(cc2OC1N1CCCC1)OCO3 (stereo unspecified)	?	-	.	.	?	8.91µM
COc1ccc(OC)c(N2Cc3cc(C)c(C)cc3C2)c1	?	-	2.9µM	.	22µM	-
COc1cccc(NC(=O)c2sc3nc(C)c(C(=O)Nc4ccc(C)cc4C)c(-c4ccc(C)o4)c3c2N)c1	?	-	.	.	.	?
CCN(CCNC(=O)C1CCCN(Cc2nc(-c3ccc(OC)cc3)oc2C)C1)c1ccccc1 (stereo unspecified)	?	-	5.2µM	-	?	-
Cc1nc2ccccc2c(=O)n1-c1cc([N+](=O)[O-])cc([N+](=O)[O-])c1	.	-	-	-	?	.
c1ccc(-c2noc(-c3ccccc3-c3ccccc3)n2)cc1	-	-	-	.	-	-
O=[N+]([O-])c1ccc(N2CCN(S(=O)(=O)c3ccc(Cl)cc3)CC2)cc1NCc1cccnc1	-	-	7.38µM	?	-	-
NC(=O)c1c(NC(=O)c2nc(SCc3ccccc3F)ncc2Cl)sc2c1CCCC2	-	-	.	.	.	-
C#CCN(C[C@H]1[C@H](OC(=O)NC2CC2)[C@H](OC(=O)NC2CC2)C[C@@H](C(=O)OC)[C@H]1C(=O)OC)S(=O)(=O)c1ccc(C)cc1	.	-	.	.	.	.
NC(=S)N/N=C\c1ccccc1OCc1ccccc1	?	-	-	?	?	-
SMILES	MARV entry inh	HCMV inh	Pf growth 48h	Pf growth 96h	HCV inh	Lassa entry inh
COc1cc(C=C2CCCC(=Cc3ccc(OCC4CO4)c(OC)c3)C2=O)ccc1OCC1CO1 (stereo unspecified)	.	-68	.	.	.	.
O=C1OC(C(=O)Nc2cc(C(F)(F)F)ccc2Cl)Cc2ccccc21 (stereo unspecified)	-	-	.	.	.	-
Cc1ccccc1C(=O)NC(=S)N(C)C1CCCCC1	-	-	15µM	?	-	-
COc1ccc(CN(C)C(=O)c2ccccc2Sc2ccccc2C#N)c(OC)c1	?	-	-	?	?	-
O=C1CC(c2ccccc2)Cc2[nH]c(=O)c(C(=O)Nc3ccc(OC(F)(F)F)cc3)cc21 (stereo unspecified)	-	-	.	.	.	-
COC(=O)CCC(=O)OC1(C)C(=O)C2=CN(Cc3ccc(OC)cc3)C(c3ccc(OC)cc3)=CC2=C(Br)C1=O (stereo unspecified)	.	-	.	.	-	.
CC(C)(C)C(=O)/C=c1\[nH]c(=O)/c(=C\c2ccc(C#N)cc2)s1	-	-	.	-	?	-
Cc1cc(C)cc(CC(Cc2nc3ccccc3[nH]2)c2nc3ccccc3[nH]2)c1 (stereo unspecified)	?	-101	2.3µM	-	5µM	?
O=[N+]([O-])c1cc(C(F)(F)F)cc([N+](=O)[O-])c1NCCNC(=S)Nc1ccc(Cl)c(Cl)c1	?	-92.7	9.28µM	?	?	?

From PubChem
